A number with no mark means an inactive call. Active and inactive are the calls of the source. Calls come from the whole dose curve; as a rule, active = well fitted curve in the direction sought with a large enough effect in the repeat runs; inconclusive = weak or mixed curves; inactive = flat fitted curve, though single readings scatter.
Test: qHTS assay to test for compound auto fluorescence at 460 nm (blue) in HepG2 cells (AID 720687)
Details: autofluorescence 405/460 nm, 1 h; series mostly up to 46 µM; fluorescence, % of fluorescent control: at the top concentration
Outline: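 Cells (2,000/well in MEM with 10% FBS) attached overnight at 37 C, then were exposed to compound or DMSO for 1 hr at 37 C, 5% CO2. Fluorescence read at Ex/Em 405/460 nm, expressed as triamterene-equivalent signal.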
% is set by controls: 0 for no effect and ±100 for the full control effect; potency is the fitted concentration of half-maximal effect; tags give direction and shape of the fitted curve or compound fluorescence and quenching.

Compound	fluorescence, % of fluorescent control	Potency
CC12CCC(C1)C(C)(C)C2=O (configuration not stated)	-0.0439%	–
CCCCCCCC/C=C\CCCCCCCC(=O)N(CCO)CCO	-0.0056% [at 91.3 µM]	–
C[C@H](O)CN(C)C	-0.0838%	–
C[C@H](Cc1ccc(O)c(O)c1)[C@@H](C)Cc1ccc(O)c(O)c1	0.148%	–
CCCOC(=O)c1ccc(O)cc1	–	inactive
NCC1CCC(C(=O)O)CC1 (configuration not stated)	0.0359% [at 18.6 µM]	–
CN(C)CCc1c[nH]c2ccc(Cn3cncn3)cc12	-0.0091%	–
CN(Cc1ccccc1)Cc1ccccc1	0.0121%	–
CN1C(=O)C[C@@H](C(=O)N[C@@H](Cc2cnc[nH]2)C(=O)N2CCC[C@H]2C(N)=O)NC1=O	0.117%	–
O=C(N[C@H](CO)[C@H](O)c1ccc([N+](=O)[O-])cc1)C(Cl)Cl	–	inactive
COc1cc(NS(C)(=O)=O)ccc1Nc1c2ccccc2nc2ccccc12	–	12.6 µM [fluorescent] (active)
N[C@@H](Cc1ccc(O)c(O)c1)C(=O)O	1.02%	–
CCCn1c(=O)[nH]c(=O)c2[nH]cnc21	-0.0949%	–
N=C(N)c1ccc(/C=C/c2ccc(C(=N)N)cc2O)cc1	0.225%	–
O=C1c2ccccc2-c2n[nH]c3cccc1c23	–	14.1 µM [fluorescent] (active)
O=C1CC[C@@H](C(=O)N[C@H]2C[C@@H]2c2ccccc2)N1	0.134%	–
CC12CCC(C[N+](C)(CCC[N+](C)(C)C)C1)C2(C)C (configuration not stated)	-0.104%	–
CC(O)(c1ccc(Cl)cc1)c1ccc(Cl)cc1	0.0287% [at 91.3 µM]	–
CC(C)(COP(=O)(O)OP(=O)(O)OC[C@H]1O[C@@H](n2cnc3c(N)ncnc32)[C@H](O)[C@@H]1OP(=O)(O)O)C(O)C(=O)NCCC(=O)NCCS (some centres not stated)	-0.081%	–

Compound	fluorescence, % of fluorescent control	Potency
CN=C(N)NCCC[C@H](N)C(=O)O	–	inactive
Cc1cc(CC(C)CC(C)(C)C)n(O)c(=O)c1 (configuration not stated) (tested in a mixture with another compound)	0.167%	–
O=P(O)(O)CP(=O)(O)O	0.0917%	–
CC(=O)OCC(=O)[C@@]1(O)CC[C@H]2[C@@H]3C[C@H](C)C4=CC(=O)C=C[C@]4(C)[C@H]3[C@@H](O)C[C@@]21C	0.003%	–
CCCOC(=O)c1ccccc1O	-0.028%	–
CCCCCCCCCCCCCCCCCCNC(=O)OC1CCN(C(=O)OC[C@H](COC(=O)N(Cc2cccc[n+]2CC)C(=O)c2ccccc2OC)OC)CC1	0.0043%	–
CC(Cc1ccc(O)c(O)c1)C(C)Cc1ccc(O)c(O)c1 (configuration not stated)	0.0315% [at 91.3 µM]	–
CCCCCCCC[N+](C)(C)CCCCCCCC	–	inactive
CC(CNC(=O)c1cccnc1)NC(=O)c1cccnc1 (configuration not stated)	-0.0515%	–
O=C(O)COc1ccccc1/C=N/NC(=O)c1ccncc1	0.0355%	–
O=C(O)CCCC/C=C(\c1ccccc1)c1cccnc1	-0.0031%	–
CCC1OC(=O)C[C@@H](O)[C@H](C)[C@@H](O[C@@H]2O[C@H](C)C[C@H](N(C)C)[C@H]2O)[C@@H](CC=O)C[C@@H](C)C(=O)/C=C/[C@]2(C)OC2C1C (some centres not stated)	–	inactive
SC1CCCCC1	0.103% [at 95.7 µM]	–
NC[C@H]1O[C@H](O[C@H]2[C@H](O)[C@@H](O[C@H]3O[C@H](CO)[C@@H](O)[C@H](N)[C@H]3O)[C@H](N)C[C@@H]2N)[C@H](N)C[C@@H]1O	0.0699% [at 18.6 µM]	–
NCC[C@H](O)C(=O)N[C@@H]1C[C@H](N)[C@@H](O[C@H]2O[C@H](CN)CC[C@H]2N)[C@H](O)[C@H]1O[C@H]1O[C@H](CO)[C@@H](O)[C@H](N)[C@H]1O	0.0503%	–
CN1[C@@H](CC(=O)c2ccccc2)CCC[C@H]1C[C@H](O)c1ccccc1	0.0385%	–
CN1CCN(CCCN2c3ccccc3Sc3ccc(Cl)cc32)CC1	0.0124%	–
CCCCCCCCCC[N+](C)(CCCCCCCCCC)CCC[Si](OC)(OC)OC	-0.0371% [at 91.3 µM]	–
